# Test results published in PubChem BioAssay (NCI).
# About 83,000 compounds went through this panel and 20% of them were active in at least one assay; those are over-represented in the sample as a whole.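 Testing used 96-well plates and a 48-hour single-concentration exposure. Example: -40 means 40% of the starting cells died.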 Unmarked numbers belong to inactive results. Activity calls are given as the source filed them. Rule for the calls: active = growth percent below 10; inactive = the rest.
# Columns and labels:
# Assay in all cases: NCI-60 one-dose screen, 48 h (100 = growth as untreated, 0 = no growth, -100 = all killed)
# MDA-MB-435 melanoma = details: 10 µM unless noted
# SW-620 colon = details: 10 µM unless noted
# MCF7 breast = details: 10 µM
# HCT-116 colon = details: 10 µM unless noted
# HCC-2998 colon = details: 10 µM unless noted
# KM12 colon = details: 10 µM unless noted
Compound,growth (MDA-MB-435 melanoma),growth (SW-620 colon),growth (MCF7 breast),growth (HCT-116 colon),growth (HCC-2998 colon),growth (KM12 colon)
CCCCCCCCCCCC1CCCC(C)N1 (stereo not drawn),71.8%,49.4%,44.1%,65%,-72.4% (active),44%
Oc1cc[c]([Hg][Cl])cc1,96%,105%,50.5%,91%,114%,97.4%
COc1ccc(OC)c(/C=C/[N+](=O)[O-])c1,7.04% (active),-38.7% (active),-1.64% (active),-81.5% (active),-82.4% (active),11.7%
